The results in this text go back to PubChem BioAssay (NCI).

The panel holds about 83,000 compounds, 20% with a hit somewhere; the sample as a whole holds those more often.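 The endpoint reported here, percent growth, reads 100 for growth as untreated, 0 for no net growth and -100 for all cells dead.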 A number with no mark means an inactive call. The source made the active and inactive calls. Rule for the calls: active = growth percent below 10; inactive = the rest.

Assay in all cases: NCI-60 one-dose screen, 48 h (100 = growth as untreated, 0 = no growth, -100 = all killed)
Conditions in all cases: 10 µM unless noted

Assay [1] deals with NCI-H23 lung.
In assay [2] the test system is NCI-H226 lung.
Assay [3] deals with NCI-H322M lung.
In assay [4] the test system is HOP-62 NSCLC.
The subject of assay [5] is NCI-H460 lung.
Assay [6] relates to HOP-92 NSCLC.
For assay [7], the system named is NCI-H522 lung.
Assay [8] concerns A549/ATCC NSCLC.
Assay [9] relates to 786-0 renal.
Assay [10] has as its system COLO 205 colon.

On to `Clc1ccc(Sc2cnc(-c3ccccc3)o2)cc1`, for which the growth in assay [1] was 95.5%; in assay [2] it was 106%; in assay [3] it was 91.9%; in [4], 94.4%; in assay [5] it was 110%; in [6], 86.1%. The growth in assay [7] was 99.2%; in assay [8], 92%; in assay [9], 93.9%; in assay [10], 110%.

Regarding `COC(=O)/C(CCC=C(C)C)=C1\[C@@H](OC(C)=O)C[C@@]2(C)[C@H]1C[C@@H](O)[C@H]1[C@@]3(C)CC[C@H](NCCN)[C@@H](C)[C@@H]3CC[C@@]12C`, the growth is 88.7% in assay [1]; 83.5% in assay [2]; 83.5% in assay [3]; 93% in assay [4]; 99.6% in assay [5]; 53.1% in [6]. In addition, the growth in assay [7] was 86.9%; in assay [8], 88.9%; in assay [9], 73.5%; in [10], 80.3%.

As to `O=C1c2ccc3c4ccc5c6c(ccc(c7ccc(c2c37)C(=O)N1CCC[P+](c1ccccc1)(c1ccccc1)c1ccccc1)c64)C(=O)N(CCC[P+](c1ccccc1)(c1ccccc1)c1ccccc1)C5=O`, the growth in assay [1] is 28.1%; in [2], 105%; in [3] it was 84.2%; in assay [4], 60.3%; in assay [5], 28%; in [6] it was 77.3%. For the same compound, the growth in assay [7] is 67.6%; in assay [8] it was 43.8%; in assay [9], 91.2%; in [10] it was 15.5%.

Consider `Fc1ccc2[nH]cc(-c3nonc3-c3c[nH]c4ccc(Br)cc34)c2c1`, for which the growth is 24.4% in [1]; 53.6% in assay [2]; 35.9% in assay [3]; 9.17% (active) in [4]; 1.22% (active) in assay [5]; 22.4% in assay [6]. Moreover, the growth in assay [7] is -12.1% (active); in [8] it was 19.5%; in [9], 23.5%; in [10] it was -45.5% (active).

For `O=[N+]([O-])c1ccc(-c2nc(N3CCOCC3)c3c4c(sc3n2)CCCC4)cc1`, the growth in assay [1] was 88.8%; in assay [2], 85%; in assay [3], 96.3%; in [4] it was 82.4%; in [5], 107%; in assay [6], 111%. The growth in assay [7] is 79.3%; in [8], 95.7%; in assay [9], 93%; in assay [10] it was 90.9%.

Consider `Nc1c(C(=O)Nc2ccncc2)sc2nc3c(cc12)CCCCCC3`, for which the growth in assay [1] is 88.6%; in assay [2] it was 80.4%; in assay [3] it was 80.6%; in [4], 96.6%; in [5], 89.9%; in [6], 67.1%. Also, the growth was 81.6% in [7], 76.7% in [8], 74.6% in assay [9] and 104% in assay [10].

With `COC(=O)c1c2c(c[n+]([O-])c1C)C(=O)C(NCc1ccccc1)=CC2=O`, the growth in assay [1] is -34.1% (active); in assay [2] it was -9.27% (active); in assay [3], -8.65% (active); in assay [4] it was 4.14% (active); in assay [5], -30.3% (active); in assay [6] it was -29.7% (active). For the same compound, the growth in assay [7] was -30.5% (active); in assay [8] it was -19.8% (active); in assay [9], 10.5%; in assay [10], -52.5% (active).

With `C=CCn1c(SCC(=O)NCc2cc(C)c(O)c(C)c2)nc2ccc(Cl)cc2c1=O`, the growth was 101% in assay [1]; 87.2% in assay [2]; 97% in assay [3]; 101% in assay [4]; 107% in [5]; 82.2% in assay [6]. Also, the growth is 94.1% in assay [7], 106% in [8], 92.5% in [9] and 116% in assay [10].

In the case of `Nc1nc2c([nH]1)c1[nH]c3ccccc3c1c1[nH]c3ccccc3c21`, the growth in assay [1] was 63.5%; in assay [2] it was 78.3%; in assay [3] it was 25.6%; in [4], 67.8%; in [5] it was 8.05% (active); in [6] it was -2.6% (active). Also, the growth was 26.4% in [7], 85.5% in [8], 30.9% in assay [9] and -81.3% (active) in assay [10].

Take `CC(C)c1ccc(NC(=O)Nc2ccc(NC(=O)CCCC(=O)NOCc3ccccc3)cc2)cc1`: the growth in [1] was 98.4%; in assay [2], 85.2%; in assay [3] it was 90.6%; in assay [4], 91.2%; in assay [5] it was 77.9%; in [6], 104%. For the same compound, the growth in [7] is 71.3%; in assay [8], 85.3%; in assay [9], 101%; in [10], 93.4%.

For `CCn1c(=S)[nH]c2c(=O)n(C)c(=O)n(C)c21`, the growth in assay [1] was 105%; in [2], 105%; in assay [3] it was 95%; in assay [4], 109%; in assay [5] it was 123%; in assay [6] it was 89.8%. Further, the growth was 90.3% in assay [7], 96.3% in assay [8], 97.1% in assay [9] and 116% in [10].

Take `CCNc1nc(-c2ccc(Cl)c(OC)c2)c(-c2ccnc(NCCCNS(=O)(=O)c3ccc(Cl)cc3)n2)s1`: the growth in assay [1] was 83.7%; in assay [2], 72.2%; in assay [3], 101%; in assay [4], 61.7%; in assay [5], 63.7%; in assay [6], 20.9%. Moreover, the growth is 28.9% in assay [7], 44.9% in assay [8], 54.3% in assay [9] and 11.7% in assay [10].

For `CNC(=O)c1c(NC(=O)c2ccc(C(F)(F)F)cc2)sc2c1CCC(=O)C2`, the growth in assay [1] is -5.25% (active); in [2], 9.17% (active); in [3] it was 29.5%; in assay [4], 14.5%; in [5], 4.57% (active); in [6], -35.8% (active). Besides, the growth is -26.1% (active) in assay [7], 13.7% in [8], 10.3% in assay [9] and -36.1% (active) in assay [10].
